Screens deposited in PubChem BioAssay by National Center for Advancing Translational Sciences (NCATS).
Menin-MLL TR inh: displaces Texas Red mutant MLL peptide from human menin; O00255; Menin + Texas Red MLL mutant peptide, fluorescence polarization; Potency, µM (series often up to 61.6 µM), actives largely listed as inhibitors; 270,000 tested, 0.23% active; AID 1768; active means well fitted inhibition curve with a large enough effect in the polarisation, with a control signal flat, not every such curve was filed as active; inconclusive means small, poorly fitted or top-dose-only effect, or effect the other way, or a change in a side signal; inactive means no such curve, though single readings can be large or run the other way; the % refers to the polarisation
Target sequence (O00255 whole entry, looked up): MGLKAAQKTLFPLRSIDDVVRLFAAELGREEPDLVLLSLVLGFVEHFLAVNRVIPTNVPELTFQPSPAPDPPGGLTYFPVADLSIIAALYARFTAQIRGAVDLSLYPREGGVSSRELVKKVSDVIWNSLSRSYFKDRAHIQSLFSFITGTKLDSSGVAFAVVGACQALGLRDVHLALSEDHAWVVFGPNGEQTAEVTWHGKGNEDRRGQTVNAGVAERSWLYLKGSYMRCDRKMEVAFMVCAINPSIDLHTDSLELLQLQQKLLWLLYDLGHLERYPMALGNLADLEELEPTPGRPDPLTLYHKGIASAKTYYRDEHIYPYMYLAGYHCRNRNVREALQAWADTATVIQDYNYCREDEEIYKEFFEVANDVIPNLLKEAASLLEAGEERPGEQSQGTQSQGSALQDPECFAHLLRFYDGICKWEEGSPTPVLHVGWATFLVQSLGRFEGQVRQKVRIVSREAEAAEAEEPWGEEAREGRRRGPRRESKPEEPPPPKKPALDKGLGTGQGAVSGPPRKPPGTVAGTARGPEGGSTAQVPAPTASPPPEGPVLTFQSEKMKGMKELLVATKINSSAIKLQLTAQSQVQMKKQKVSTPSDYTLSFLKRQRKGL
Menin-MLL FL inh: menin-MLL binding inhibition, fluorescein peptide | FP activity change, % at 61.4 µM | 290,000 tested, under 10 active | Fluorescence polarization, fluorescein-MLL peptide displacement from menin; active means well fitted curve in the direction sought with a large enough effect in the polarisation, not every such curve was filed as active; inconclusive means small, poorly fitted or top-dose-only effect, or effect the other way, or a change in a side signal; inactive means no such curve, though single readings can be large or run the other way; the % refers to the polarisation
TRb SRC2 PPI: disrupts binding of human TR beta to SRC2; Potency, µM (titrated, usually from 106 µM), most hits filed as inhibitors; P10828; AID 1469; 280,000 tested, 0.065% active; TRbeta-SRC2 peptide binding, fluorescence polarization; receptor liganded with 1 µM T3; active means well fitted inhibition curve with a large enough effect; inconclusive means small, poorly fitted or top-dose-only effect, or effect the other way; further: nearly all actives have a fitted effect of over 50% in size
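Human TRb ligand-binding domain (0.6 uM) is mixed with 20 nM Texas Red SRC2 peptide and 1 uM T3; after compound addition and 5 hr at ambient temperature, polarization is measured and normalized to unbound and bound controls.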
GoLoco inh red: RGS12 GoLoco-Gai1 interaction inhibition; Potency, µM (highest dose often 61.6 µM), actives largely listed as inhibitors; Gai1:RGS12 GoLoco peptide FP, rhodamine, 10 min; 230,000 tested, 0.44% active; active means well fitted inhibition curve with a large enough effect, not every such curve was filed as active; inactive means no such curve, though single readings can be large or run the other way; further: nearly all actives have a fitted effect of over 30% in size
TR SRC2 fluor cs: Texas Red fluorescence interference in TRb-SRC2 counter-screen; TRb/SRC2 Texas Red total fluorescence interference; AID 1479; 280,000 tested, 0.29% active; Potency, µM (top dose mostly 106 µM); active means well fitted curve in either direction with a large enough effect; inconclusive means small, poorly fitted or top-dose-only effect
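Flags fluorescent or light-absorbing compounds by total fluorescence, S + 2P, at 555 nm excitation and 632 nm emission. Mixture: 20 nM Texas Red SRC2 peptide, 0.6 uM human TRb LBD, 1 uM T3, 5% DMSO; compound exposure 5 h at ambient temperature.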
MLL CXXC-DNA inh: blocks binding of human MLL CXXC domain to DNA; Q03164; MLL-CXXC / FITC-HOXA9 DNA fluorescence polarization; Potency, µM (top dose mostly 115 µM), actives largely listed as inhibitors; 290,000 tested, 0.037% active; active means well fitted inhibition curve with a large enough effect in the polarisation, with a control signal flat, not every such curve was filed as active; inconclusive means small, poorly fitted or top-dose-only effect, or effect the other way, or a change in a side signal; inactive means no such curve, though single readings can be large or run the other way; the % refers to the polarisation
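Purified MLL-CXXC (added from a 7 uM solution) was preincubated 5 min at ambient with pinned compounds in 50 mM Tris-HCl pH 7.5, 50 mM NaCl, 1 mM DTT, 0.05% BSA. Fluorescein-labeled HOX-A9 DNA (50 nM solution) followed, 30 min, then polarization read.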
Hits are given with their value; i = inactive; ? = inconclusive; nt = not tested or not shown; ! = a repeat was not active; [ ] = dose if it differs, or a comment. Shown are actives, neighbours in structure and some others; about 0.5% of the full set was active somewhere.

SMILES	Menin-MLL TR inh	Menin-MLL FL inh	TRb SRC2 PPI	GoLoco inh red	TR SRC2 fluor cs	MLL CXXC-DNA inh
CCCCC(CC)COC(C)=O (stereo not drawn)	nt	nt	i	nt	i	nt
COc1cc2c(cc1O)CCN[C@@]21CS[C@H]2c3c(OC(C)=O)c(C)c4c(c3C(COC1=O)N1C2C2c3c(cc(C)c(OC)c3O)CC([C@@H]1O)N2C)OCO4 (stereo partly drawn)	i	i	nt	nt	nt	i
C[N+](C)(C)C/C=C1/COCO1	i	i	i	10µM	i	i
O=C1c2ccccc2-c2onc3ccc(N4CCCC4)c1c23	?	?	39.8µM	i	44.7µM[fluorescent]	?
CCCCCCN	nt	nt	i	28.2µM	i	nt
C#CCn1cc(/C=N/NC(=O)COc2cccc3cccnc23)c2ccccc21	i	i	i	0.794µM	i	i
Cn1cc(/C=C2\SC(=S)N(NC(=O)c3ccccc3)C2=O)c2ccccc21	?	?	17.8µM	i	?	?
COc1cccc(NC(=O)Cn2c(=O)n(CCCCC(=O)NCCc3ccccc3)c(=O)c3ccccc32)c1	nt	nt	i	nt	i	nt
CSc1nc(N)c2ncn([C@@H]3O[C@H](COP(=O)(O)OP(=O)(O)OP(=O)(O)O)[C@@H](O)[C@H]3O)c2n1	nt	nt	i	i	i	nt
Cn1c(NCCc2ccccc2)cc(=O)n(C)c1=O	i	i	i	nt	i	i
COc1ccc(N=Cc2c(O)cc(C)oc2=O)cc1	i	i	i	i	i	?
Oc1ccc(NCc2ccccc2OCc2ccccc2F)cc1	?	i	35.5µM!	i	i[11.2 µM]	i
Cc1oc(-c2ccccc2F)nc1CS(=O)CC(=O)NC(C)C (stereo not drawn)	nt	nt	i	nt	i	nt
COC(=O)c1ccccc1NC(=O)/C=C/c1ccco1	i	i	?	i	3.16µM[quencher]	i
CC12CCC(C[N+](C)(C)C1)C2(C)C (stereo not drawn)	i	i	i	8.91µM	i	i
Cc1ccc(NC(=O)CCC(=O)N2Cc3ccccc3Oc3ncccc32)c(C)c1	nt	nt	i	nt	i	nt
CO/N=C\CC(=O)Nc1ccc(Cl)c(Cl)c1	25.1µM	i	i	i	i	i
C=CCCC/C=C(/C)C(OCc1ccc(OC)cc1)C(CC/C=C(\C)C(N)=O)OC (stereo not drawn)	i[11.7 µM]	i[11.7 µM]	i[11.2 µM]	nt	i[11.2 µM]	nt
CCCCCCCCCCCCN	nt	nt	i	nt	i	nt
CC(=O)OCCBr	i	i	i	nt	i	nt
CC(=O)Nc1ccc(NC(=O)c2ccco2)cc1	i	i	i	i	i	i
O=C(CSc1nnc(-c2ccccc2)o1)c1ccc2c(c1)OCCO2	i	i	i	i	i	i
O=C(CCCOc1ccc(Cl)cc1Cl)N/N=C/c1ccccc1O	i	i	i	i	31.6µM[quencher]	i
CN(C)c1ncc2nc(-c3ccccc3)c(=O)n(CCC#N)c2n1	28.2µM	?	nt	i	nt	nt
CCCCOCC(C)O (stereo not drawn)	nt	nt	i	nt	i	nt
SMILES	Menin-MLL TR inh	Menin-MLL FL inh	TRb SRC2 PPI	GoLoco inh red	TR SRC2 fluor cs	MLL CXXC-DNA inh
C[Si](Cl)(Cl)[Si](C)(Cl)Cl	nt	nt	i	nt	i	nt
CS(=O)(=O)c1ccc(Cl)cc1	nt	nt	i	nt	i	nt
Cc1nc2nc(-c3ccc(Cl)cc3)cn2nc1C	nt	i	i	i	i	i
CCc1ccc2oc(-c3ccc(NC(=O)c4cccc(Cl)c4Cl)cc3)nc2c1	nt	nt	i	nt	i	nt
COc1ccc(Cl)cc1NC(=O)c1cn(C2CCCC2)c(=O)c2c1c1ccccc1n2C	nt	nt	i	nt	i	nt
COc1ccc(NC(=O)c2cc(S(=O)(=O)N3CCCCC3)cn2C)cc1Cl	nt	nt	i	nt	i	nt
Cn1c(=O)c(NCCc2ccccc2)c2c3c(cccc31)C(=O)c1ccccc1-2	?	?	28.2µM	4.47µM	44.7µM[fluorescent]	?
O=C(OCC1CCC2OC2C1)C1CCC2OC2C1 (stereo not drawn)	nt	nt	i	nt	i	nt
COC(CNC(=O)c1ccc2c3c(onc13)-c1ccccc1C2=O)OC	nt	?	i	10µM	i	i
Cn1c(C(C#N)C2=C(Cl)C(=O)N(c3ccccc3)C2=O)nc2ccccc21 (stereo not drawn)	i	i	44.7µM	i	?	?
O=C(Cn1c(-c2cccs2)cc2ccccc21)N1CCN(c2ccccc2F)CC1	nt	nt	i	nt	100µM[quencher]	nt
O=C(Cn1c(=O)oc2ccccc21)Nc1ccc(Cl)cc1Cl	31.6µM	i	nt	nt	nt	i
CCOC(=O)C1CCN(C(=O)C2CCN(S(=O)(=O)c3c(C)noc3/C=C/c3ccc(C)cc3)CC2)CC1	nt	nt	i	nt	i	nt
N#C/C(=C\c1ccc(-c2cccc(Cl)c2)o1)C(=O)Nc1cccc(C(F)(F)F)c1	nt	nt	?	nt	0.0891µM[quencher]	nt
CCCc1n(CC(O)COCc2ccccc2)c2ccccc2[n+]1C (stereo not drawn)	i	i	i	i	i	i
COc1ccc(CCNC(=O)c2cn(C)c3ccc(S(=O)(=O)N4CCOCC4)cc3c2=O)cc1OC	nt	nt	i	nt	i	i
CCc1ccc(OCC(=O)NCC(c2ccc(Cl)cc2)N2CCOCC2)cc1 (stereo not drawn)	nt	nt	i	nt	10µM[quencher]	nt
O=C(CCCOc1ccc(Cl)cc1Cl)N/N=C/c1ccccc1	i	i	i	i	i	i
CCC(=O)N1CCc2cc(Br)cc(S(=O)(=O)N3CCCC(C(=O)NCc4cccc(OC)c4)C3)c21 (stereo not drawn)	nt	nt	i	nt	0.0079µM[quencher]	nt
O=[N+]([O-])c1ccc(-c2cn3nc(-c4ccccc4)c(-c4ccccc4)nc3n2)cc1	nt	?	?	i	?	?
CCOc1ccc(NC(=O)C2CCN(C(=O)N3CC(C)Oc4ccc(Cl)cc43)CC2)cc1 (stereo not drawn)	nt	nt	i	nt	100µM[quencher]	nt
CN(C)c1nc(=O)n(C2CCC(O)CC2)c(=O)n1C (stereo not drawn)	nt	nt	i	nt	i	nt
COc1ccc(NC(=O)c2c(NCc3ccc(C)o3)sc3c2CCCCC3)c(OC)c1	nt	nt	i	nt	112µM[quencher]	nt
Cc1ccc2occ(/C=N/NC(N)=S)c(=O)c2c1	i	i	i	i	0.355µM[quencher]	i
Cc1cc(=O)n(CC(=O)NC(C)c2ccccc2)c2c1c(C)nn2-c1cccc(F)c1 (stereo not drawn)	nt	nt	i	nt	251µM[quencher]	nt
SMILES	Menin-MLL TR inh	Menin-MLL FL inh	TRb SRC2 PPI	GoLoco inh red	TR SRC2 fluor cs	MLL CXXC-DNA inh
C[Si]1(C)N[Si](C)(C)N[Si](C)(C)N1	nt	nt	i	nt	i	nt
CCc1ccc(CNc2ccc(O)cc2)cc1	35.5µM	i	i	14.1µM	i	i
CCSC(=O)N(CC(C)C)CC(C)C	nt	nt	i	nt	i	nt
CCOc1ccc(-c2cn3c(n2)sc2cc(C(=O)NCCC4=CCCCC4)ccc23)cc1	nt	nt	i	nt	2µM[quencher]	nt
Cc1ccc(S(=O)(=O)O[C@H]2CC(C(C)(C)C)CC[C@@H]2c2ccccc2)cc1 (stereo partly drawn)	nt	nt	nt	i[14.2 µM]	nt	nt
c1ccc2c(c1)Cc1ccccc1-2	nt	nt	i	nt	i	nt
S=C([S-])NCCNC(=S)[S-].[Mn+2]	nt	nt	i	nt	i	nt
COc1ccc(NC(=O)c2cc(S(=O)(=O)N3CCOCC3)cn2C)cc1Cl	i	i	i	nt	10µM[quencher]	nt
CCCCC(CC)COC(=O)c1ccc(C(=O)OCC(CC)CCCC)cc1 (stereo not drawn)	nt	nt	i	nt	i	nt
